High-throughput results as filed in PubChem.
Hits are enriched below; roughly 4.8% of the tested compounds scored in any of these assays.
SMARCA2 act = SMARCA2 (BRM) function activators, primary screen, cell-based, luminescence, high throughput | MG213 cells, MMTV-luciferase reporter, dexamethasone, overnight | activation, % at 9.1 µM | hit rate 1% among 370,000; in the data active means activation above about 7.8%;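 further: 0% = vehicle wells and 100% = reference activator wells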
ssDAF12 agonist = S. stercoralis DAF-12 nuclear receptor activators, primary screen, cell-based, luminescence, HEK293, GRIP1 co-expression, lit1-tk-luc; HEK293 ssDAF-12/GRIP1 lit1-tk-luc reporter; % of 3 µM dafachronic acid response; activation, % at 6.8 µM; hit rate 1% among 370,000; AID 652126, 2013;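 active means activation above the mean over all tested compounds plus 3 SD, cut at about 0.9% in these data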;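 further: 0% = DMSO-only wells and 100% = 3 µM delta7-dafachronic acid wells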
hgDAF12 agonist = H. glycines DAF-12 receptor agonists, primary screen, cell-based, luminescence, HEK293, GAL4 fusion, UAS-luciferase | hit rate 1.8% among 370,000 | HEK293 GAL4-hgDAF12 UAS-luciferase reporter, agonist luminescence; normalized to butyrate control | activation, % at 6.8 µM | Nuclear hormone receptor DAF-12 (Heterodera glycines), GAL4 fusion;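 active means activation above a cutoff set at the mean of all screened compounds plus 3 SD, cut at about 10% in these data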;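 further: 0% = DMSO wells and 100% = sodium butyrate wells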
DAX1 inh-1 = DAX1 (NR0B1) inhibitors on StAR promoter, primary screen, cell-based, luminescence, SF-1 (NR5A1), full-length DAX-1. HEK293T StAR-luciferase reporter, SF-1/DAX-1 repression relief. inhibition, % at 6.8 µM. hit rate 1.1% among 370,000. AID 652010, 2013;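 active means inhibition above the mean over all tested compounds plus 3 SD, cut at about 3.6% in these data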;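 further: 0% = DAX-1 cells with DMSO and 100% = cells lacking DAX-1 with DMSO; higher inhibition means more luminescence from relief of DAX-1 repression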
DAX1 inh-2 = DAX1 (NR0B1) inhibitors, primary screen, cell-based, HEK293, Gal4-DAX1, luciferase luminescence. Nuclear receptor subfamily 0 group B member 1 (Homo sapiens), P51843. inhibition, % at 6.75 µM. HEK293 Gal4-DAX1 luciferase reporter. hit rate 0.99% among 340,000;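 active means inhibition above the mean over all tested compounds plus 3 SD, cut at about 4.2% in these data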;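 further: 0% = DAX1-transfected cells with DMSO and 100% = empty-vector control cells with DMSO; inhibition shows as a rise in luminescence from relieved DAX1 repression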
Target sequence (P51843 207-470 limits assumed): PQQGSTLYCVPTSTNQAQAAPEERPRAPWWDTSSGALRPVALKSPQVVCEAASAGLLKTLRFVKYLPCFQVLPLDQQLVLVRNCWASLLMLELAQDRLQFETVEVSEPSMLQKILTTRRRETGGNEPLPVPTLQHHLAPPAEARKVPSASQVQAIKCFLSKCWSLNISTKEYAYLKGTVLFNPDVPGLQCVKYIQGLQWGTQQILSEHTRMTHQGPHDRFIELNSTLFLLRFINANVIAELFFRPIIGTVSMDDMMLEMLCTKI
hcDAF12 agonist = H. contortus DAF-12 nuclear receptor activators, primary screen, cell-based, luminescence, HEK293, lit1-tk-luc reporter; HEK293 hcDAF-12 lit1-tk-luc reporter; 0% DMSO, 100% Δ7-dafachronic acid; activation, % at 6.8 µM; hit rate 1.4% among 370,000;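 active means activation above the mean of all tested compounds plus 3 SD, cut at about 5.5% in these data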;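 further: 100% = response to 3 µM Δ7-dafachronic acid high control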
Starred values were filed as active, the others as inactive; . = not tested or not shown.

SMILES | SMARCA2 act | ssDAF12 agonist | hgDAF12 agonist | DAX1 inh-1 | DAX1 inh-2 | hcDAF12 agonist
c1ccc(C[n+]2csc3ccccc32)cc1 | 1 | 1.1* | 3 | 1 | 1 | 2
COc1ccc(OC)c(-c2nc(C(=O)NCCCN3CCOCC3)cc3c2[nH]c2ccccc23)c1 | 2 | 1.0* | -2 | 1 | 3 | 4
Nc1nnc(SCC(=O)c2ccc3ccccc3c2)s1 | 4 | 1.1* | 10 | 3 | 1 | 3
O=C(Cc1ccccc1)NCCc1c[nH]c2ccccc12 | 0 | -1 | -2 | 0 | 0 | 1
Cn1cc(C(=O)N2CCN(c3ccccc3)CC2)c(=O)c2cc(S(=O)(=O)N3CCOCC3)ccc21 | -2 | -1 | 1 | 0 | 1 | 4
COc1c(O)ccc(/C=N\NC(=O)c2ccc3c(c2)OCO3)c1[N+](=O)[O-] | 0 | -1 | 1 | 0 | 5.5* | -1
COc1ccc(-c2nnc(NC(=O)c3c(OC)cccc3OC)s2)cc1 | -2 | -1 | 0 | -1 | 0 | -1
Cc1ccc2nc(-c3cccc(Cl)c3)c(Cc3cccc(Cl)c3)n2c1 | 2 | 0 | 10 | 3 | . | 2
CC(NS(C)(=O)=O)C(c1cccs1)N1CCN(c2ccccc2F)CC1 (stereo not given) | -2 | -1 | -3 | 0 | 1 | -1
COc1ccc(C(C)(O)c2nc(-c3cnc4ccccc4c3)cs2)cc1 (stereo not given) | -1 | -1 | -1 | 0 | . | -3
Cc1ccc2nc(C)c(C(=O)N/N=C/c3ccc(N4CCOCC4)cc3)cc2c1 | 0 | -1 | -1 | 0 | 2 | 1
Cc1ccnc2nc(C(=O)Nc3nnc(CC(C)C)s3)nn12 | 2 | -1 | 3 | 0 | 0 | -2
COc1cccc(-c2cc(C(=O)NCc3cccs3)no2)c1 | 7 | 0 | 13* | 2 | 4 | 2
CCOC(=O)c1nn(-c2ccc(Cl)cc2)cc1O | 5 | -1 | 7 | 2 | 8.9* | 2
COc1ccc2cc(C#N)c(SCC(=O)N3CC(=O)Nc4ccccc43)nc2c1 | . | . | . | . | 1 | .
O=C(NCCSc1c[nH]c2ccccc12)c1ccco1 | 1 | 0 | 5 | 1 | 0 | 5.9*
Clc1cccc(OCc2nnc(-c3ccccc3Br)o2)c1 | -10 | -1 | 2 | 1 | 1 | 0
CCn1cc(C(=O)NCCCN2CCN(C)CC2)c(=O)c2cc(S(=O)(=O)N3CCc4ccccc4C3)ccc21 | -2 | 1.5* | -2 | 0 | 3 | 1
CC1(NC(=S)NCCO)CCS(=O)(=O)C1 (stereo not given) | -2 | -1 | -4 | 0 | 1 | 3
Cc1ccccc1C1c2[nH]c3ccccc3c2C[C@H]2C(=O)N(C3CC3)CC(=O)N12 (stereo not given in full) | -2 | 0 | -1 | 0 | -1 | 6.4*
C/C(=N\NC(=O)c1cccc([N+](=O)[O-])c1)c1cccs1 | 3 | -1 | 6 | 1 | 4.9* | 1
CC(C)C(c1nnnn1C1CCCC1)N1CCOCC1 (stereo not given) | -2 | -1 | 0 | 0 | 1 | -1
COc1cc(OC)cc(C(=O)Nc2cccc3c2CCCC3)c1 | -2 | -2 | 3 | 0 | -1 | -2
O=C(Nc1ccc2c(c1)CCC2)C1CCCN(c2ncccn2)C1 (stereo not given) | 0 | -1 | 11* | 2 | 1 | 2
CC1(c2ccccn2)Nc2ccccc2-c2nc3ccccc3n21 (stereo not given) | 4 | 0 | 11* | 1 | 4.4* | 2
SMILES | SMARCA2 act | ssDAF12 agonist | hgDAF12 agonist | DAX1 inh-1 | DAX1 inh-2 | hcDAF12 agonist
Cc1ccc(NCCC(=O)c2ccccc2)cc1Cl | 1 | 0 | 1 | 0 | -1 | 3
Cc1nc2c(-c3ccc(F)cc3)cnn2c2c1CCC2 | 2 | 0 | 1 | 1 | 0 | 5.7*
CCOc1ccc(NC(=O)CN2C(=O)C3CCCN3C2=O)cc1 (stereo not given) | 0 | -1 | 2 | 1 | 4.7* | 1
NS(=O)(=O)c1ccc(CNC(=S)NC2CCCC2)cc1 | -2 | -2 | -2 | 0 | 4.5* | -2
CCOCC(=O)Nc1ccc([N+](=O)[O-])cc1Cl | -2 | -1 | -1 | -2 | . | -1
COc1c(C)cc(C(=O)C2CCCN(Cc3cccc4nccnc34)C2)cc1C (stereo not given) | 3 | -2 | -3 | -1 | -2 | -2
CC(Sc1nnc(Nc2ccccc2)s1)C(=O)Nc1nc(-c2ccccc2)cs1 (stereo not given) | -1 | -1 | 0 | 1 | 5.0* | 3
CCC(C)(C)NC(=O)CN(Cc1cccs1)C(=O)CNS(=O)(=O)c1ccc(C)cc1 | -3 | -1 | 0 | -1 | 6.4* | 0
COc1cccc(CNC(=O)CNC(=O)N2CC(=O)Nc3ccccc32)c1 | -1 | -1 | 1 | 3.7* | 1 | -1
Cc1ccccc1C(=O)N1CCN(c2ccc(NC(=O)CSc3ccc(Cl)cc3)cc2)CC1 | -7 | -3 | -1 | -2 | -3 | -5
COc1ccc(CC(=O)NNC(=O)c2nn(Cc3ccccc3)c(=O)c3ccccc23)cc1OC | -1 | -1 | 4 | 1 | 5.1* | -1
CCSc1nnc(NC(=O)c2cc(C)nc3ccccc23)s1 | -1 | -1 | 0 | -1 | 0 | 0
CCCCCCn1cc(C(=O)O)c(=O)c2cc(F)c(N3CCN(C(=O)OCC)CC3)cc21 | -2 | -1 | 0 | 0 | 0 | 1
O=C(Nc1ccc(Oc2ccccc2)nc1)C1CCCCN1Cc1ccc(O)cc1 (stereo not given) | 2 | 0 | 5 | 3.9* | 1 | 3
CCOC(=O)C1(Cc2cccc(OC)c2)CCCN(C(=O)c2cc(CC(C)C)[nH]n2)C1 (stereo not given) | 5 | 0 | 9 | 3.8* | 1 | 5
S=C1N[C@H]2CCCC[C@@H]2N1 | -3 | -1 | 1 | 1 | . | 1
Nc1nc(SCc2ccccc2)c2ncn(C3OC(CO)C(O)C3O)c2n1 (stereo not given) | 2 | -1 | 1 | 0 | 0 | 0
COc1ccc(CCN2CC(C(=O)NCc3ccc(F)cc3)CC2=O)cc1OC (stereo not given) | 0 | -2 | 0 | 0 | 3 | 0
CCC1CCCCN1CCCNC(=O)c1ccc(N2CCCC2=O)cc1 (stereo not given) | -1 | -1 | 0 | -1 | 1 | 1
CC1=NN(C(=O)c2ccco2)C(O)(c2ccccc2)C1 (stereo not given) | 1 | 1.0* | 11* | 1 | 6.3* | 3
